The whole screen tested about 5,500 compounds, of which about 2,000 (36%) were called active. Roughly 18% stayed inconclusive and do not appear here. The list shows a part of the results. Values without a mark were called inactive. Rule as the data show it: active = normalized growth mostly below about 0.91 (no sharp cut-off); inconclusive = no clear call, values can overlap the other calls; inactive = mostly above about 0.92.
Test: chemical genetic growth profiling, strain panel (AID 1159580);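 also: tested at 20 µM; growth read once vehicle control cultures reached saturation at 30 °C; 1 = growth at the plate median or of vehicle wells; lower values mean less growth of the strain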
Conditions: S. cerevisiae deletion strains, growth OD

Cc1ccc(C)c(NC(=S)N(CCc2ccccc2)CCc2ccccn2)c1
normalized growth (locus YAL013W, strain DEP1, hits give low values): 0.989
normalized growth (locus YBR229C, strain ROT2, hits give low values): 0.983
normalized growth (locus YCL061C, strain MRC1, hits give low values): 1
normalized growth (locus YDL101C, strain DUN1, hits give low values): 1.04
normalized growth (locus YDR150W, strain NUM1, hits give low values): 0.99
normalized growth (locus YEL061C, strain CIN8, hits give low values): 0.953
normalized growth (locus YGR078C, strain PAC10, hits give low values): 0.996
normalized growth (locus YGR229C, strain SMI1, hits give low values): 0.974
normalized growth (locus YHR030C, strain SLT2, hits give low values): 0.978
normalized growth (locus YHR087W, strain rtc3, hits give low values): 0.958
normalized growth (locus YJL187C, strain SWE1, hits give low values): 0.989
normalized growth (locus YJR043C, strain POL32, hits give low values): 1.01
normalized growth (locus YJR075W, strain HOC1, hits give low values): 0.999
normalized growth (locus YKL190W, strain CNB1, hits give low values): 0.964
normalized growth (locus YLR039C, strain RIC1, hits give low values): 0.606 (active)
normalized growth (locus YLR058C, strain SHM2 (second series), hits give low values): 0.98
normalized growth (locus YLR085C, strain ARP6, hits give low values): 0.928
normalized growth (locus YLR262C, strain YPT6, hits give low values): 0.853
normalized growth (locus YML094W, strain GIM5, hits give low values): 0.95
normalized growth (locus YMR219W, strain ESC1, hits give low values): 0.996
normalized growth (locus YMR263W, strain SAP30, hits give low values): 0.985
normalized growth (locus YNL153C, strain GIM3, hits give low values): 1.01
normalized growth (locus YNL298W, strain CLA4 (second series), hits give low values): 0.984
normalized growth (locus YNL322C, strain KRE1, hits give low values): 0.974
normalized growth (locus YNR030W, strain Alg12, hits give low values): 0.988
normalized growth (locus YPL055C, strain LGE1, hits give low values): 0.946
normalized growth (locus YPL241C, strain CIN2, hits give low values): 1.03
normalized growth (locus YPR135W, strain CTF4, hits give low values): 0.942
